From PubChem BioAssay (NCI)
About 79,000 compounds went through this panel and 15% of them were active in at least one assay; those are over-represented in the sample as a whole. Active and inactive are the calls of the source. No stated cut-off is given here; in the data, active means growth inhibition above about 70%; inactive means the rest.

How the values were obtained:
[1] = NCI Yeast Anticancer Drug Screen. Data for the rad52 strain (AID 147);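 further: 0% = growth of vehicle-treated control cultures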; conditions: S. cerevisiae rad52 mutant growth inhibition, stronger effect = higher value
Summary of the method: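 Vehicle-treated cultures served as the reference for growth inhibition of compound-exposed yeast bearing a DNA repair mutation.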

[2] = NCI Yeast Anticancer Drug Screen. Data for the wt1 strain (AID 149);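 further: 0% = growth of vehicle-treated wt1 cultures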; conditions: S. cerevisiae wt1 strain (SPY 50644) growth inhibition, stronger effect = higher value
Summary of the method: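 Using yeast strain wt1, compound-induced growth inhibition was determined against vehicle-treated cultures.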

[3] = NCI Yeast Anticancer Drug Screen. Data for the rad50EPP+ strain (AID 151);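 further: 0% = growth of vehicle-treated control cultures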; conditions: S. cerevisiae rad50 mutant strain, stronger effect = higher value
Summary of the method: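 In this screen, rad50EPP+ yeast were exposed to compounds. Growth inhibition was scored against vehicle-treated controls.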

[4] = NCI Yeast Anticancer Drug Screen. Data for the mgt1 strain (AID 153); conditions: S. cerevisiae mgt1 mutant growth inhibition, stronger effect = higher value
Summary of the method: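 mgt1 strain exposed; growth vs vehicle control recorded as inhibition.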

[5] = NCI Yeast Anticancer Drug Screen. Data for the rad50 strain (AID 155);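 further: 0% = growth of vehicle-only cultures of the same strain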; conditions: S. cerevisiae rad50 strain growth inhibition, stronger effect = higher value
Summary of the method: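 Relative growth inhibition (compound vs vehicle) was measured in yeast with a defined repair-gene alteration.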

[6] = NCI Yeast Anticancer Drug Screen. Data for the mec2-1 strain (AID 157); conditions: S. cerevisiae mec2-1 strain, stronger effect = higher value
Summary of the method: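 Vehicle-treated cultures served as reference for growth inhibition of compound-exposed mec2-1 yeast.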

[7] = NCI Yeast Anticancer Drug Screen. Data for the rad14 strain (AID 159);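 further: 0% = growth of vehicle-treated control cultures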; conditions: S. cerevisiae rad14 strain growth inhibition, stronger effect = higher value
Summary of the method: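 Screen for anticancer potential: a yeast strain altered in DNA damage repair is grown with compound, and reduced growth is quantified against vehicle controls.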

[8] = NCI Yeast Anticancer Drug Screen. Data for the sgs1 mgt1 strain (AID 161);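 further: 0% = growth of cultures given vehicle only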; conditions: S. cerevisiae sgs1 mgt1 strain, stronger effect = higher value
Summary of the method: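 Genetically altered yeast, compound exposure, growth inhibition relative to vehicle.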

[9] = NCI Yeast Anticancer Drug Screen. Data for the CLN2oe strain (AID 163);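 further: 0% = growth of vehicle-only control cultures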; conditions: S. cerevisiae CLN2oe strain, stronger effect = higher value
Summary of the method: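 Inhibition relative to vehicle-treated yeast is reported. Cells: strain with genetic alteration in cell-cycle control, grown with compound.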

[10] = NCI Yeast Anticancer Drug Screen. Data for the cln2 rad14 strain (AID 165);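 further: 0% = growth equal to vehicle treated cultures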; conditions: S. cerevisiae cln2 rad14 strain, stronger effect = higher value
Summary of the method: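 Each compound was tested on cln2 rad14 yeast. Inhibition of growth was calculated against vehicle-exposed controls.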

[11] = NCI Yeast Anticancer Drug Screen. Data for the bub3 strain (AID 167); conditions: S. cerevisiae bub3 mutant strain, stronger effect = higher value
Summary of the method: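 Screening used yeast with an engineered genetic alteration affecting cell cycle control. Compound-exposed cultures were compared with vehicle cultures, and reduced growth was taken as inhibition.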

[12] = NCI Yeast Anticancer Drug Screen. Data for the wt2 strain (AID 169);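 further: 0% = growth of vehicle-treated yeast cultures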; conditions: S. cerevisiae wt2 strain growth inhibition, stronger effect = higher value
Summary of the method: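 Inhibition of yeast growth was determined after compound treatment, normalised to controls receiving only vehicle.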

[13] = NCI Yeast Anticancer Drug Screen. Data for the mlh1 strain (AID 171);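 further: 0% = growth of vehicle-treated control cultures of the same strain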; conditions: S. cerevisiae mlh1 strain growth inhibition, stronger effect = higher value
Summary of the method: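 Vehicle-normalised growth inhibition of a repair- or checkpoint-altered yeast strain following compound treatment.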

[14] = NCI Yeast Anticancer Drug Screen. Data for the sgs1 strain (AID 173);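 further: 0% = growth of vehicle-only control cultures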; conditions: S. cerevisiae sgs1 mutant, stronger effect = higher value
Summary of the method: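 Screen format: yeast with repair or checkpoint alterations, compound exposure, growth read relative to vehicle.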

[15] = NCI Yeast Anticancer Drug Screen. Data for the mlh1 rad18 strain (AID 175); conditions: S. cerevisiae mlh1 rad18 strain growth inhibition, stronger effect = higher value
Summary of the method: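 Vehicle-treated cultures served as the reference for growth inhibition in a yeast strain carrying DNA damage repair alterations exposed to each compound.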

[16] = NCI Yeast Anticancer Drug Screen. Data for the rad18 strain (AID 177); conditions: S. cerevisiae rad18 mutant growth inhibition, stronger effect = higher value
Summary of the method: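 Test articles were incubated with altered yeast defective in DNA damage repair. Results are given as inhibition of growth versus vehicle.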

[17] = at 5.0 µM (retest, dose inferred, filed as 0.5)
[18] = at 50.0 µM (retest, dose inferred, filed as 5.0)

Measured: growth inhibition

COC(=O)C(=O)CC(=O)c1cccc(OC)c1
active: [7]; at 100.0 µM 94% | [12]; at 33.0 µM 71% | [12]; at 100.0 µM 92% | [14]; at 100.0 µM 82%
inactive: [1]; at 1.2 µM -9% | [1]; at 3.7 µM -10% | [1]; at 11.0 µM -5% | [1]; at 33.0 µM 10% | [1]; at 100.0 µM 17% | [2]; at 1.2 µM 1% | [2]; at 3.7 µM 9% | [2]; at 11.0 µM 24% | [2]; at 33.0 µM 28% | [2]; at 100.0 µM 39% | [3]; at 1.2 µM -10% | [3]; at 3.7 µM -23% | [3]; at 11.0 µM -7% | [3]; at 33.0 µM 32% | [3]; at 100.0 µM 26% | [4]; at 1.2 µM -1% | [4]; at 3.7 µM -4% | [4]; at 11.0 µM 2% | [4]; at 33.0 µM 14% | [4]; at 100.0 µM 40% | [5]; at 1.2 µM -13% | [5]; at 3.7 µM -15% | [5]; [17] -150% | [5]; at 11.0 µM -10% | [5]; at 33.0 µM 32% | [5]; [18] 51% | [5]; at 50.0 µM 19.4% | [5]; at 100.0 µM 44% | [6]; at 1.2 µM 0% | [6]; at 3.7 µM 1% | [6]; [17] -44% | [6]; at 11.0 µM 4% | [6]; at 33.0 µM 10% | [6]; [18] -15% | [6]; at 50.0 µM 18.6% | [6]; at 100.0 µM 16% | [7]; at 1.2 µM -8% | [7]; at 3.7 µM 7% | [7]; at 11.0 µM 33% | [7]; at 33.0 µM 67% | [8]; [17] -58% | [8]; [18] 24% | [8]; at 50.0 µM 0.4% | [9]; at 1.2 µM -6% | [9]; at 3.7 µM -3% | [9]; at 11.0 µM -1% | [9]; at 33.0 µM 1% | [9]; at 100.0 µM 10% | [10]; [17] -51% | [10]; [18] -45% | [10]; at 50.0 µM -75.5% | [11]; at 1.2 µM -4% | [11]; at 3.7 µM -4% | [11]; [17] -67% | [11]; at 11.0 µM -5% | [11]; at 33.0 µM 2% | [11]; [18] 12% | [11]; at 50.0 µM -7.55% | [11]; at 100.0 µM 22% | [12]; at 1.2 µM -5% | [12]; at 3.7 µM 9% | [12]; at 11.0 µM 27% | [13]; at 1.2 µM -11% | [13]; at 3.7 µM -5% | [13]; at 11.0 µM -3% | [13]; at 33.0 µM 39% | [13]; at 100.0 µM 64% | [14]; at 1.2 µM -16% | [14]; at 3.7 µM -6% | [14]; at 11.0 µM 8% | [14]; at 33.0 µM 49% | [15]; [17] -143% | [15]; [18] -19% | [15]; at 50.0 µM 49.6% | [16]; at 1.2 µM -6% | [16]; at 3.7 µM -2% | [16]; at 11.0 µM -1% | [16]; at 33.0 µM 6% | [16]; at 100.0 µM 19%

Cc1cc(Cl)ccc1NC(=O)/C(Cl)=C(/Cl)C(=O)O
inactive: [1]; at 1.2 µM 2% | [1]; at 3.7 µM 6% | [1]; at 11.0 µM 21% | [2]; at 1.2 µM 0% | [2]; at 3.7 µM -1% | [2]; at 11.0 µM 0% | [2]; at 33.0 µM 11% | [3]; at 1.2 µM 5% | [3]; at 3.7 µM 11% | [3]; at 11.0 µM 25% | [4]; at 1.2 µM 0% | [4]; at 3.7 µM 5% | [4]; at 11.0 µM 8% | [4]; at 33.0 µM 29% | [5]; at 1.2 µM 1% | [5]; at 3.7 µM 6% | [5]; [17] -1% | [5]; at 11.0 µM 16% | [5]; [18] 22% | [6]; at 1.2 µM 3% | [6]; at 3.7 µM 6% | [6]; [17] 3% | [6]; at 11.0 µM 11% | [6]; at 33.0 µM 51% | [6]; [18] 23% | [7]; at 1.2 µM 2% | [7]; at 3.7 µM 5% | [7]; at 11.0 µM 13% | [7]; at 33.0 µM 34% | [8]; [17] 0% | [8]; [18] 37% | [9]; at 1.2 µM -1% | [9]; at 3.7 µM 3% | [9]; at 11.0 µM 1% | [9]; at 33.0 µM 11% | [10]; [17] -4% | [10]; [18] 11% | [11]; at 1.2 µM 2% | [11]; at 3.7 µM 4% | [11]; [17] 3% | [11]; at 11.0 µM 12% | [11]; at 33.0 µM 56% | [11]; [18] 37% | [12]; at 1.2 µM 0% | [12]; at 3.7 µM 1% | [12]; at 11.0 µM 5% | [12]; at 33.0 µM 18% | [13]; at 1.2 µM -1% | [13]; at 3.7 µM 2% | [13]; at 11.0 µM 5% | [13]; at 33.0 µM 22% | [14]; at 1.2 µM 2% | [14]; at 3.7 µM 2% | [14]; at 11.0 µM 11% | [14]; at 33.0 µM 55% | [15]; [17] 0% | [15]; [18] 17% | [16]; at 1.2 µM -2% | [16]; at 3.7 µM 0% | [16]; at 11.0 µM 11% | [16]; at 33.0 µM 30%
active: [1]; at 33.0 µM 70% | [1]; at 100.0 µM 99% | [2]; at 100.0 µM 99% | [3]; at 33.0 µM 78% | [3]; at 100.0 µM 99% | [4]; at 100.0 µM 100% | [5]; at 33.0 µM 81% | [5]; at 50.0 µM 99.5% | [5]; at 100.0 µM 99% | [6]; at 50.0 µM 97.7% | [6]; at 100.0 µM 100% | [7]; at 100.0 µM 100% | [8]; at 50.0 µM 99.7% | [9]; at 100.0 µM 99% | [10]; at 50.0 µM 98.8% | [11]; at 50.0 µM 99.6% | [11]; at 100.0 µM 99% | [12]; at 100.0 µM 100% | [13]; at 100.0 µM 100% | [14]; at 100.0 µM 99% | [15]; at 50.0 µM 99.3% | [16]; at 100.0 µM 99%
